# Measurements reported in PubChem BioAssay (NCATS).
# Where “and” joins values, the source holds several entries; their conditions need not be identical. Equal values may be shown once. Results filed as inconclusive are left out. Entries that show only a call come without a potency. Calls of active or inactive are those of the source. Unless noted, the call rests on the fitted dose curve; in most records, active means well fitted curve in the direction sought with a large enough effect; inconclusive means small, poorly fitted or top-dose-only effect, or another doubt; inactive means no such curve, though single readings can be large; an effect the other way counts as inactive or inconclusive.
# Columns and labels:
# [1] = Cell Viability - LYMP2-011 (AID 969); further: nearly all actives have a fitted effect of over 60% in size
# Summary of the method: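 Cells seeded at 2500 per well rest 5 hr before compound addition, then incubate 24 hr at 37 C. CellTiter-Glo reagent is added for 30 min at room temperature before luminescence detection.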
# [2] = Cell Viability - LYMP2-013 (AID 970); further: series mostly up to about 92 µM; nearly all actives have a fitted effect of over 55% in size
# Summary of the method: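 In complete culture medium, human lymphoblastoid cells were dosed for 24 hr at 37 C, with tetraoctylammonium bromide (6.4pM to 92 uM) as positive control. Viability reflects luciferase-based ATP signal; AC50 derived from concentration-response curves.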
# [3] = Cell Viability - LYMP2-015 (AID 971); further: nearly all actives have a fitted effect of over 55% in size
# Summary of the method: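 AC50 values reflect Hill-model fits of ATP-based luminescence (CellTiter-Glo) from a human lymphoblastoid line, 2500 cells/well, treated 24 hr at 37 C.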
# [4] = Cell Viability - LYMP2-017 (AID 972); further: series mostly up to about 92 µM; nearly all actives have a fitted effect of over 55% in size
# Summary of the method: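 In this qHTS format, lymphoblastoid cells in complete medium receive test compound for a day at 37 C before ATP content is quantified by luciferase luminescence. Reported AC50 figures come from standard Hill-equation curve fitting.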
# [5] = Cell Viability - LYMP2-019 (AID 973); further: nearly all actives have a fitted effect of over 55% in size
# Summary of the method: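 AC50 values come from Hill-equation modelling of qHTS concentration-response curves, where viability is measured as luciferase-based ATP luminescence in the lymphoblastoid line after 24 hr compound exposure in complete culture medium.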
# [6] = Cell Viability - LYMP2-021 (AID 974)
# Summary of the method: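 In qHTS format, compounds are tested against 2500 lymphoblastoid cells per well for 24 h; viable cell number is inferred from ATP-driven luciferase light, and Hill-equation fitting yields AC50 values.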
# [7] = Cell Viability - LYMP2-023 (AID 975)
# Summary of the method: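 In this qHTS, ATP-based luciferase luminescence (CellTiter-Glo) is quantified in human lymphoblastoid cells after 24 hr compound treatment at 37 C; tetraoctylammonium bromide serves as positive control. Concentration-response curves are Hill-fitted to give AC50.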
# [8] = Cell Viability - LYMP2-025 (AID 976); further: series mostly up to about 92 µM
# Summary of the method: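 Luminescent ATP readout after 24 hr treatment of a human lymphoblastoid line (LYMP2-025, 2500 cells/well, 37 C). Reagent developed 30 min at room temperature; AC50 fitted with the Hill equation.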
# [9] = Cell Viability - LYMP2-002 (AID 977); further: series mostly up to about 92 µM
# Summary of the method: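 Human lymphoblastoid cells, 2500/well, complete medium; 5 h 37 C settle; compound 24 h 37 C; CellTiter-Glo, 30 min RT; luminescence. Decrease in ATP = cytotoxicity; AC50 via Hill equation.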
# [10] = Cell Viability - LYMP2-006 (AID 978); further: series mostly up to about 92 µM; nearly all actives have a fitted effect of over 60% in size
# Summary of the method: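 Potency values are Hill-fit AC50s for decreases in intracellular ATP (CellTiter-Glo luminescence). LYMP2-006 lymphoblastoid cells, 2500 per well, were exposed to compound in complete culture medium for 24 hr at 37 C.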
# [11] = Cell Viability - LYMP2-007 (AID 979);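 further: cells exposed to compound for 24 h before reading; nearly all actives have a fitted effect of over 60% in size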
# Summary of the method: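 Measured via luciferase-based ATP quantitation: lymphoblastoid cells, 24 hr compound exposure at 37 C, AC50 from Hill fits.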
# [12] = Cell Viability - LYMP2-010 (AID 981); further: nearly all actives have a fitted effect of over 55% in size
# Summary of the method: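 This 24 hr viability screen uses LYMP2-010 lymphoblastoid cells, quantifies ATP via luciferase luminescence, and derives AC50 from Hill fits of qHTS concentration-response data.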
# [13] = Cell Viability - LYMP2-012 (AID 982)
# [14] = Cell Viability - LYMP2-014 (AID 983); further: series mostly up to about 92 µM; nearly all actives have a fitted effect of over 50% in size
# Summary of the method: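 Quantitative HTS in lymphoblastoid cells: 24 hr compound exposure, then CellTiter-Glo ATP luminescence. Positive control was tetraoctylammonium bromide, 6.4pM to 92 uM.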
# [15] = Cell Viability - LYMP2-016 (AID 984); further: nearly all actives have a fitted effect of over 55% in size
# Summary of the method: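 Cytotoxicity was scored by luminescent ATP content (CellTiter-Glo) after 24 h compound exposure at 37 C of a human lymphoblastoid line at 2500 cells/well. Concentration-response data were fitted to the Hill equation for AC50.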
# [16] = Cell Viability - LYMP2-018 (AID 985); further: nearly all actives have a fitted effect of over 50% in size
# Summary of the method: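 In this qHTS viability assay, cells are treated for 24 hr and cellular ATP is quantified by luciferase-based luminescence, with tetraoctylammonium bromide as positive control.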
# [17] = Cell Viability - LYMP2-020 (AID 986)
# Summary of the method: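 Cells at 2500 per well receive a 24 hr compound exposure at 37 C. Viability is measured as ATP-dependent luciferase luminescence, with AC50 modeled from qHTS concentration-response curves.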
# [18] = Cell Viability - LYMP2-022 (AID 987); further: nearly all actives have a fitted effect of over 55% in size
# Summary of the method: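 In this qHTS cytotoxicity screen, compound titrations were incubated 24 hr at 37 C with human lymphoblastoid cells in complete medium. Luciferase-based ATP luminescence provided the viability signal.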
# [19] = Cell Viability - LYMP2-024 (AID 988); further: nearly all actives have a fitted effect of over 60% in size
# Summary of the method: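 Cells at 2500 per well received compound for 24 hr after a 5 hr settling period. Viability was scored by CellTiter-Glo luminescence, with AC50 from Hill fits.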
# [20] = Cell Viability - LYMP2-026 (AID 989); further: nearly all actives have a fitted effect of over 50% in size
# Summary of the method: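 Acute toxicity screen in complete culture medium, with 24 hr compound exposure at 37 C. Viability read as cellular ATP via luciferase reaction, with tetraoctylammonium bromide (6.4pM to 92 uM) as positive control.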
# [21] = Cell Viability - LYMP1-002 - Assay at 24 hr (AID 993)
# Summary of the method: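 Viability was judged from intracellular ATP using a luciferase read-out, following a 24-hour compound incubation at 37 C of lymphoblastoid cells seeded at 2500 per well. Concentration-response data were fitted to the Hill equation for AC50.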
# [22] = qHTS assay for small molecule antagonists of retinoid X receptor alpha signaling (AID 588546; active means well fitted inhibition curve with a large enough effect in the signal ratio, with a control signal flat, not every such curve was filed as active; the % refers to the signal ratio;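 further: cells stimulated with 9-cis-retinoic acid as agonist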); conditions: HEK293T RXRa-UAS-bla, beta-lactamase ratio, antagonist mode; measured here: W530 green channel, cytotoxicity proxy
# Summary of the method: (§1)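 Beta-lactamase reporter inhibition, read as CCF4 fluorescence ratio (ex 405, em 460/530 nm) after 2 h at RT. HEK293T UAS-bla cells, 2500/well, were stimulated with 9-cis-RA at 500 or 100 nM final alongside test compound for 18 h at 37 C.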
# [23] = target: Retinoic acid receptor RXR-alpha (Homo sapiens) (UniProt P19793); assay: as above; conditions: HEK293T RXRa-UAS-bla, beta-lactamase ratio, antagonist mode
# Summary of the method: as §1
# [24] = qHTS assay for small molecule disruptors of the mitochondrial membrane potential - 1 hr assay (AID 651754; calls by dose curve; further: nearly all actives have a fitted effect of over 35% in size)
# Summary of the method: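 In this qHTS format, a 1 hr compound treatment of HepG2 cells precedes Mito-MPS staining, and membrane potential is judged from aggregate (red) against monomer (green) fluorescence intensity.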
# [25] = qHTS assay for small molecule disruptors of the mitochondrial membrane potential - 5 hr assay (AID 651755; calls by dose curve; further: nearly all actives have a fitted effect of over 40% in size)
# Summary of the method: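 Read-out: ratiometric Mito-MPS fluorescence, green monomer (ex 490/em 535) vs red mitochondrial aggregate (ex 540/em 590). HepG2 cells treated 5 hr at 37C before 30 min dye loading.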
# [26] = target: Tumor necrosis factor (Homo sapiens) (UniProt P01375); assay: qHTS assay to identify small molecules that stimulate Tumor Necrosis Factor-alpha (TNF-alpha) secretion (AID 651757; active means well fitted curve in the direction sought with a large enough effect in the signal ratio; the % refers to the signal ratio)
# Summary of the method: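 Using 3000 THP-1 cells per well, compounds and controls were applied for 17 hrs at 37 C. Detection followed with two labeled anti-TNF-alpha antibodies (cryptate donor, XL665 acceptor) for 3 hr at room temperature, measured by TR-FRET.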
# [27] = qHTS assay for environmental chemicals that activate the Aryl hydrocarbon Receptor (AhR) signaling pathway (AID 651777); conditions: 1A2-DRE human hepatoma cells, luciferase, 24 h; activation: stronger effect = higher value; further: nearly all actives have a fitted effect of over 15% in size
# Summary of the method: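 AhR activation is scored as a rise in luciferase from a stable DRE–CYP1A2 promoter construct in human hepatoma cells. Treatment lasts 24 hr at 37 C; detection uses One-Glo after 30 min at room temperature.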
# [28] = target: Peroxisome proliferator-activated receptor alpha (Homo sapiens) (UniProt Q07869); assay: qHTS assay for small molecule agonists of the peroxisome proliferator-activated receptor alpha (PPARalpha) signaling pathway (AID 651778); conditions: PathHunter PPARalpha complementation, chemiluminescence, 6 h; max response: stronger effect = higher value
# Summary of the method: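 Enzyme-fragment complementation assay in which ligand-bound PPARalpha translocates and forms an active enzyme that generates chemiluminescence. Cells were plated overnight, exposed to compound for 6 hr at 37 C, and then given detection reagent for 60 min at room temperature.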
# [29] = qHTS assay for small molecule antagonists of the retinoid-related orphan receptor gamma (ROR-gamma) signaling pathway - cell viability counter screen (AID 720652; active means well fitted curve in the direction sought with a large enough effect in the repeat runs; an effect the other way counts as inactive or inconclusive;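 further: CHO reporter cells with doxycycline-induced ROR-gamma expression; series mostly up to about 92 µM; compound exposure lasted 16 hr before ATP read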)
# Summary of the method: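 ATP-based viability readout in the ROR-gamma reporter CHO cells after 16 hr compound exposure under doxycycline induction.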
# [30] = qHTS assay for small molecule agonists of the antioxidant response element (ARE) signaling pathway measured by Nrf2-dependant transcriptional activity - cell viability counter screen (AID 720653; active means well fitted curve in the direction sought with a large enough effect in the repeat runs; an effect the other way counts as inactive or inconclusive); conditions: ARE-bla HepG2 viability, CellTiter-Glo ATP luminescence, 16 h; max response: stronger effect = lower value
# Summary of the method: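 ARE-bla HepG2 cells treated with compounds for 16 h at 37C; this counter screen measures viability as intracellular ATP by CellTiter-Glo luminescence after 30 min at room temperature.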
# [31] = qHTS assay for cell viability of HEK293 cells (AID 743288); conditions: ATP luminescence (CellTiter-Glo), 18 h; max response: stronger effect = lower value; further: nearly all actives have a fitted effect of over 50% in size
# Summary of the method: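 Readout is luciferase-coupled ATP content (CellTiter-Glo luminescence, 30 min room temperature) as a measure of metabolically competent cells. Parental HEK293 cells were plated 5 h or more before compound addition, then treated 18 h at 37 C.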
# [32] = qHTS assay for cell viability of the p53RE-bla HCT-116 cell line (AID 743292)
# Summary of the method: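 Quantitative high-throughput format: compounds in DMSO were pinned onto p53RE-bla HCT-116 cells (4,000/well) and incubated 16 h at 37 C. Total intracellular ATP, read by CellTiter-Glo luminescence, reflects viable cell number.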
# [33] = target: Rap guanine nucleotide exchange factor 3 (Homo sapiens) (UniProt O95398); assay: Confirmatory qHTS for agonist of cAMP-regulated guanine nucleotide exchange factor 3 (EPAC1) (AID 1645881);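 further: EPAC1 catalysed release of BODIPY-GDP from Rap1B seen as fluorescence loss; nearly all actives have a fitted effect of over 75% in size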
# [34] = target: Rap guanine nucleotide exchange factor 4 (Homo sapiens) (UniProt Q8WZA2); assay: Confirmatory qHTS for agonist of cAMP-regulated guanine nucleotide exchange factor 4 (EPAC2) (AID 1645884);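 further: nucleotide exchange releases bodipy-GDP from Rap1 and this lowers its fluorescence; nearly all actives have a fitted effect of over 65% in size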
# [35] = target: Rap guanine nucleotide exchange factor 3 (Homo sapiens) (UniProt O95398); assay: Counterscreen qHTS for antagonist of cAMP-regulated guanine nucleotide exchange factor 3 (EPAC1) (AID 1645888);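 further: fluorescence loss as bound BODIPY-GDP is released from Rap1B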
# Summary of the method: (§2)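 Rap1B–BODIPY-GDP (250 nM) with 50 uM GDP; compounds pin-transferred to 9.74 nM–152 uM final (activator) or from 7.32 nM upwards (inhibitor). Fluorescence Ex/Em 480/540 nm read at 5 and 30 min, then after adding cAMP or buffer, at room temperature.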
# [36] = target: Rap guanine nucleotide exchange factor 3 (Homo sapiens) (UniProt O95398); assay: Counterscreen qHTS for agonist of cAMP-regulated guanine nucleotide exchange factor 3 (EPAC1) (AID 1645889); further: nearly all actives have a fitted effect of over 40% in size
# Summary of the method: as §2
# [37] = target: Nuclear receptor subfamily 1 group I member 2 (Rattus norvegicus) (UniProt Q9R1A7); assay: qHTS assay for small molecule activators of the rat pregnane X receptor (rPXR) signaling pathway (AID 651751; call rule not given here); conditions: rPXR reporter cells, luciferase (One-Glo), 24 h
# [38] = qHTS assay for small molecule activators of the human pregnane X receptor (PXR) signaling pathway (AID 720659; call rule not given here)
# Chain of Retinoic acid receptor RXR-alpha (Homo sapiens) (P19793 whole entry, looked up): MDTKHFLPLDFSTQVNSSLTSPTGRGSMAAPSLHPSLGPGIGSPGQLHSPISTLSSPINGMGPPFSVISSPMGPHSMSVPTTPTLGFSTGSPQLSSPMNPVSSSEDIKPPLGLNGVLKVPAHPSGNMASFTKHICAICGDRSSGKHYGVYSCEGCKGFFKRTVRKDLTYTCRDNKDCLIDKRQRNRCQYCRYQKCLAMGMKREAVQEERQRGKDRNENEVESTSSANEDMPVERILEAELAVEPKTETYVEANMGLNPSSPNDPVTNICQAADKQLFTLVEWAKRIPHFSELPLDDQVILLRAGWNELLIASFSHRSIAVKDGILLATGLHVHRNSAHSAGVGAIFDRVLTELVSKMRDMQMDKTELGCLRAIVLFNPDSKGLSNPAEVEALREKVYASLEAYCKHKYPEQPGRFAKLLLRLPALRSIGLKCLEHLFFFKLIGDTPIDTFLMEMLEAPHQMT
# Chain of Peroxisome proliferator-activated receptor alpha (Homo sapiens) (Q07869 whole entry, looked up, the tested form may be a part): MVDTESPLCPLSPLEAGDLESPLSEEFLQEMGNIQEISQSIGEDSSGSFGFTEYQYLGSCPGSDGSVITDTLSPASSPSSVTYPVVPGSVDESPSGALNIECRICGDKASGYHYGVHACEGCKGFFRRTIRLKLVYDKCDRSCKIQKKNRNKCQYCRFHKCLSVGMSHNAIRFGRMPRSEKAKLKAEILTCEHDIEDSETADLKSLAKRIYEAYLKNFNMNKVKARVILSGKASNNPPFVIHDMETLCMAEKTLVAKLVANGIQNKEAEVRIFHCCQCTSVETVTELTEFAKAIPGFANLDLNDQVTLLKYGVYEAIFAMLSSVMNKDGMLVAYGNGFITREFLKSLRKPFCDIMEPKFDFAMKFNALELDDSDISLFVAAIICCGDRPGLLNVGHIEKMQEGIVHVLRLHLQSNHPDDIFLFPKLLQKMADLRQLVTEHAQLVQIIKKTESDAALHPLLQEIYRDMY
# Chain of Nuclear receptor subfamily 1 group I member 2 (Rattus norvegicus) (Q9R1A7 whole entry, looked up): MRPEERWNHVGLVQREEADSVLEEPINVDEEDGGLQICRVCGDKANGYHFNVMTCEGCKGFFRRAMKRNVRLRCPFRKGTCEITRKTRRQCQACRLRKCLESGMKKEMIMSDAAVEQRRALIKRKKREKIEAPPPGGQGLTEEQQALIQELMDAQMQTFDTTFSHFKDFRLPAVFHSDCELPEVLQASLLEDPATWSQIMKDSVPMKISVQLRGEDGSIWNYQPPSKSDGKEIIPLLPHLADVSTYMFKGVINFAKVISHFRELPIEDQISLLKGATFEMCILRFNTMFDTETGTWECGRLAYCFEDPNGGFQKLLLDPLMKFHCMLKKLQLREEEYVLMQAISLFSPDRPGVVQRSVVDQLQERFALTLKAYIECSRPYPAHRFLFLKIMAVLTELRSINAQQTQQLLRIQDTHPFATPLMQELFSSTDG
# Chain of Rap guanine nucleotide exchange factor 3 (Homo sapiens) (O95398 whole entry, looked up): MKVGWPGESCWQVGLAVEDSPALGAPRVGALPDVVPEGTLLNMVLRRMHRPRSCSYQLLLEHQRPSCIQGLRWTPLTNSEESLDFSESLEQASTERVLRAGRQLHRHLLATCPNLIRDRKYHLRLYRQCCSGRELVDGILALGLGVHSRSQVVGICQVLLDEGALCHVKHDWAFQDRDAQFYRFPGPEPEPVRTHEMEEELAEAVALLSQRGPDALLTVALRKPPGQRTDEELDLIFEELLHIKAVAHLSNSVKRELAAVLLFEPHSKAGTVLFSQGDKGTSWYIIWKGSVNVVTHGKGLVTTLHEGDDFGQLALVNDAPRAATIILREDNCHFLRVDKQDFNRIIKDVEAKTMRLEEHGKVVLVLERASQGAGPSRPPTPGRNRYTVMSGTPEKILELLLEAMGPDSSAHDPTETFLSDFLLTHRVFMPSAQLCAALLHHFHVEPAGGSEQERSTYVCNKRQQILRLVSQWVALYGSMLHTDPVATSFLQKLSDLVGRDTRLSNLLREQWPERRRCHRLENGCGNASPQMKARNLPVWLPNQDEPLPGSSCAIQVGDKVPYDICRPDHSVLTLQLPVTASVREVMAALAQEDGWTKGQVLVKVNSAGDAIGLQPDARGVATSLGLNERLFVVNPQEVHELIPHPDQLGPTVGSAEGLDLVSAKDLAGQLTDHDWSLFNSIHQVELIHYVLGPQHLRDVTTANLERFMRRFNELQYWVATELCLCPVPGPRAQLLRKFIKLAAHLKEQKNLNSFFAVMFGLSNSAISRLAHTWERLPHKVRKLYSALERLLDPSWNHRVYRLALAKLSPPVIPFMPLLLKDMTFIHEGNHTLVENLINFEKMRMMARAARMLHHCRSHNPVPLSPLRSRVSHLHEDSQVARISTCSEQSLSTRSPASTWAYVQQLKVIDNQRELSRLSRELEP
# Chain of Tumor necrosis factor (Homo sapiens) (P01375 whole entry, looked up): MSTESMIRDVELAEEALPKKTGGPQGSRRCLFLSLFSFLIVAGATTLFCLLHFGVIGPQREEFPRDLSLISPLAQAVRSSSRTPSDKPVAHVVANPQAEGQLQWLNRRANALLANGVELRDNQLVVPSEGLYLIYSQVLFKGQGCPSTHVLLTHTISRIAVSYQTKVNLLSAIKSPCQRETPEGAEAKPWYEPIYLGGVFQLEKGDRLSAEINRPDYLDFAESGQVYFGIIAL
# Chain of Rap guanine nucleotide exchange factor 4 (Homo sapiens) (Q8WZA2 whole entry, looked up): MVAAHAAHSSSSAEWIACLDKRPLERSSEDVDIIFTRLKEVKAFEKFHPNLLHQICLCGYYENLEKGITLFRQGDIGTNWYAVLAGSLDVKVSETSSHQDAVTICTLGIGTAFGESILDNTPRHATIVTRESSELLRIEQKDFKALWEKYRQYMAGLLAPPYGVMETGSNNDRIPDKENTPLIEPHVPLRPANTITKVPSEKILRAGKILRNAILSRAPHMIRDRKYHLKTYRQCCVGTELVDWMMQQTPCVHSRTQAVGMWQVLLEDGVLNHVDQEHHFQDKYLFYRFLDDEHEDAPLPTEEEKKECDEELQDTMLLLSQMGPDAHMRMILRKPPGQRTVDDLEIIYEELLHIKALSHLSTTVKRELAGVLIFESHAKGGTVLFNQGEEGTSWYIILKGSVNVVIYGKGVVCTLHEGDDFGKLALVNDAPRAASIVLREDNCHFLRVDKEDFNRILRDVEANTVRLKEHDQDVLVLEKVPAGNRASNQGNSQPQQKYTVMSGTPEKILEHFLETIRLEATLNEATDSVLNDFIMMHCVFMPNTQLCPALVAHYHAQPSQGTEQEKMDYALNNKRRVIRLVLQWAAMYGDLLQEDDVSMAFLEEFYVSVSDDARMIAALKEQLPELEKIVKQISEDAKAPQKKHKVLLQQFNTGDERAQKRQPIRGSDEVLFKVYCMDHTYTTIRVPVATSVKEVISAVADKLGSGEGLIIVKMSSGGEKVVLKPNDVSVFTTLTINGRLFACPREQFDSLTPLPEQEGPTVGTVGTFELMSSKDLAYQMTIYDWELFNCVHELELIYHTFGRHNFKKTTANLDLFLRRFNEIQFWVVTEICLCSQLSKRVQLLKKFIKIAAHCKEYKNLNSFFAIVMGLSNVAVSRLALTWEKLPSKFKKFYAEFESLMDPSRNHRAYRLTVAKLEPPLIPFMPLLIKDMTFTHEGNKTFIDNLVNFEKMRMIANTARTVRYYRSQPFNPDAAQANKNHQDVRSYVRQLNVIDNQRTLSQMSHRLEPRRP
compound,measurement,setting,value
C[C@H](CCC(=O)O)[C@H]1CC[C@H]2[C@@H]3CC[C@@H]4C[C@H](O)CC[C@]4(C)[C@H]3CC[C@]12C,Potency,[1],inactive
same,Potency,[2],inactive
same,Potency,[3],inactive
same,Potency,[4],inactive
same,Potency,[5],inactive
same,Potency,[6],inactive
same,Potency,[7],inactive
same,Potency,[8],inactive
same,Potency,[9],inactive
same,Potency,[10],inactive
same,Potency,[11],inactive
same,Potency,[12],inactive
same,Potency,[13],inactive
same,Potency,[14],inactive
same,Potency,[15],inactive
same,Potency,[16],inactive
same,Potency,[17],inactive
same,Potency,[18],inactive
same,Potency,[19],inactive
same,Potency,[20],inactive
same,Potency,[21],inactive
same,max response,[22],21.6% and 12.2%
same,max response,[23],-5.6% (inactive) and -21.5% (inactive)
same,Potency,[24],inactive
same,Potency,[25],inactive
same,outcome,[26],inactive
same,activation,[27],1.31% (inactive) and 0.102% (inactive)
same,max response,[28],2.21% (inactive) and -0.262% (inactive)
same,Potency,[29],inactive
same,max response,[30],1.28% (inactive) and 4.08% (inactive)
same,max response,[31],-8.43% (inactive) and -9.1% (inactive)
same,Potency,[32],31.6 µM (active) and 35.5 µM (active)
same,Potency,[33],inactive
same,Potency,[34],inactive
same,Potency,[35],inactive
same,Potency,[36],inactive
same,max response,[37],6.51% (inactive) and -5.67% (inactive)
same,outcome,[38],inactive
